Epigenetic reg: epigenetic control regulation, reporter derepression. murine LDR cells, GFP reporter derepression, 30 h. Potency, µM (series often up to 53.9 µM), for inactives: top-dose GFP activation, actives largely listed as activators. 280,000 tested, 0.2% active. AID 1865; note: % of control where 0% means no effect; nearly all actives have a fitted effect of over 60% in size
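GFP-positive cell count by laser-scanning cytometry (objects 20–120 um) after 30 h, 37 C compound exposure of murine LDR cells; reporter is CMV-GFP integrated at a silenced locus, inducible by HDAC or DNMT inhibitors.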
Sfp PPTase inh: Sfp phosphopantetheinyl transferase inhibition; Biochemical Sfp PPTase activity, qHTS; Q9F4F7; AID 1490; Potency, µM, for the others: largest response in the series, negative = inhibition, most hits filed as inhibitors; 310,000 tested, 3.5% active;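 note: the enzyme is Sfp with the accession as filed and its product quenches rhodamine fluorescence; 0% = enzyme reaction without inhibitor and -100% = no enzyme wells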
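Fluorescence-quenching assay with 15 nM Sfp, 5 uM rhodamine-CoA and 12.5 uM BHQ-2-labelled ybbR peptide in pH 7.6 Hepes/MgCl2 buffer. Enzyme was pre-incubated with compound for 15 min at room temperature. Rate was taken from the 30-min fluorescence change (525/598 nm).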
RORgamma inh: inhibitors of mouse ROR gamma transcriptional activity | P51450 | Drosophila S2 Gal4-RORgamma UAS-luciferase reporter, 20 h | Potency, µM (titrated, usually from 53.6 µM), for the others: at the top dose activity change, negative = inhibition, actives largely listed as inhibitors | 310,000 tested, 5.4% active | AID 2551; note: % is set by controls: 0 for no effect and ±100 for the full control effect; nearly all actives have a fitted effect of over 60% in size
Target sequence (P51450 whole entry, looked up, the tested form may be a part): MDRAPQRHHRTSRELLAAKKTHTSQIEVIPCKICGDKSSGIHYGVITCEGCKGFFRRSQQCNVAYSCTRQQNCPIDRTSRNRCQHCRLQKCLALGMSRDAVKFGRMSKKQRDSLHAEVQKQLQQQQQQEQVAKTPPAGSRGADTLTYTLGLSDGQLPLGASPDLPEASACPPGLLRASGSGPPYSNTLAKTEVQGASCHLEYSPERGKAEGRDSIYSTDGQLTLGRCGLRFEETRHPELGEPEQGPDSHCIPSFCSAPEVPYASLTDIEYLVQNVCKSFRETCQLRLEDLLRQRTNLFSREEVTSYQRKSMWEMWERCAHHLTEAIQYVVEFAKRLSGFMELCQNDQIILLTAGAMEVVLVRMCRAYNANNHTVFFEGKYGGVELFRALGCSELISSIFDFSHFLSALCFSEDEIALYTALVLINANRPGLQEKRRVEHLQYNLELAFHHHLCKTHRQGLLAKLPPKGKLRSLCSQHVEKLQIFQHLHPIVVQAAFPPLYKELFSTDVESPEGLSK
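Compounds are pin-transferred onto Drosophila Schneider cells expressing a copper-inducible Gal4–ROR gamma transactivation domain fusion. After 1 hr, copper sulfate is added to 700 uM final; luciferase is read 20 hr later.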
Gal4-VP16 FLuc: counter-screen for ROR gamma inhibitors: Gal4-VP16 reporter | Drosophila S2 Gal4-VP16 UAS-luciferase, luminescence, 20 h | Potency, µM (series often up to 53.6 µM), inactives show at the top dose activity, negative = inhibition, actives largely listed as inhibitors | 310,000 tested, 3.5% active | AID 2546;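 note: Gal4-VP16 expression switched on by copper sulfate through the metallothionein promoter; % is set by controls: 0 for no effect and ±100 for the full control effect; nearly all actives have a fitted effect of over 50% in size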
ClpP mod: qHTS Assay for Activators of ClpP | AID 651965, 2013 | 340,000 tested, 1.9% active | purified B. subtilis ClpP, FRET peptide cleavage, 20 min | Potency, µM (titrated, usually from 57.5 µM), for inactives: top-dose activity change, negative = active | ATP-dependent Clp protease proteolytic subunit (Bacillus subtilis (strain 168)), P80244; active = well fitted falling curve with a large enough effect; inconclusive = small, poorly fitted or top-dose-only effect; inactive = no such curve, though single readings can be large or run the other way; note: the source files actives as falling curves though it sought activators and does not explain the sign; nearly all actives have a fitted effect of over 65% in size
Target sequence (P80244 whole entry, looked up): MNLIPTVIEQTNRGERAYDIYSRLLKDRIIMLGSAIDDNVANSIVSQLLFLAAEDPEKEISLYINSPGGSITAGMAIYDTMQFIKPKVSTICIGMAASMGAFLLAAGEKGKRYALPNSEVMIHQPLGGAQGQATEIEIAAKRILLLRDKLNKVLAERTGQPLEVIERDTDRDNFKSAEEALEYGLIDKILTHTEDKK
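Purified B. subtilis ClpP, 10 microg/mL final in Tris/HCl pH8 with KCl, BSA, glycerol and Tween-20, cleaved an Abz/nitrotyrosine-quenched decapeptide. Fluorescence (ex 320, em 430) was read at 0 and 20 min at room temperature. Delta was normalized to 5.8 microM ADEP and DMSO/no-enzyme controls.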
PINK1 expr mod: PINK1 expression modulation; PINK1 immunofluorescence, high-content cytometry, 24 h; Potency, µM (highest dose often 76.6 µM), inactives show top-dose activation (PINK1 increase), most hits filed as activators; 410,000 tested, 0.2% active; active = well fitted activation curve with a large enough effect; inconclusive = small, poorly fitted or top-dose-only effect; cell line not stated here; note: % of control where 0% means no effect; nearly all actives have a fitted effect of over 65% in size
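PINK1 protein, normally rapidly degraded, was detected by immunofluorescence after 24 hour compound treatment of a stable cell line. Titration data (5 concentrations) came from laser-scanning cytometry, with CCCP-treated wells as controls.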
* hit, by the source's call; [ ] = dose if it differs, or a comment. Rows were chosen to be rich in hits. Some 8.1% of all compounds tested hit in one or more screens of this group. Unless noted, calls come from the whole dose curve; as a rule, active = well fitted curve in the direction sought with a large enough effect; inconclusive = small, poorly fitted or top-dose-only effect, or another doubt; inactive = no such curve, though single readings can be large; an effect the other way counts as inactive or inconclusive. Potency is the fitted concentration of half-maximal effect.

Screening CCOC(=O)c1c(S(=O)(=O)N2CCC(C(=O)N3CCN(c4cc(C)ccc4C)CC3)CC2)c(C)n(C)c1C returned Epigenetic reg -0.5%, ClpP mod 2.9% and PINK1 expr mod 0.0%.
`COc1cccc(CNC(=O)C2CCN(c3nc4ccc(Cl)cc4[nH]3)CC2)c1` gave Epigenetic reg -2.8%, ClpP mod -1.2% and PINK1 expr mod 0.0%.
For Cc1cc2c(c(=O)n1CCN(C)C)C(c1ccncc1)C(C#N)=C(N)O2 (centres undefined) the results were Epigenetic reg -0.8%, Sfp PPTase inh 12.4%, RORgamma inh -0.4%, Gal4-VP16 FLuc -13.9%, ClpP mod 2.51µM* and PINK1 expr mod -2.2%.
For O=C(C1=C(c2ccccc2)C(=O)c2ccccc2C1=O)c1ccccc1 the results were Epigenetic reg -1.0%, Sfp PPTase inh -8.6%, RORgamma inh 11.2µM*, Gal4-VP16 FLuc 11.2µM* and PINK1 expr mod -1.4%.
Screening COC(=O)c1ccc2nc(NC(=O)CSCC(=O)OCC(=O)c3ccccc3)sc2c1 returned Epigenetic reg 1.5%, Sfp PPTase inh -13.6%, RORgamma inh -5.2%, Gal4-VP16 FLuc -4.8%, ClpP mod -3.6% and PINK1 expr mod 0.2%.
Screening CC(Oc1ccc(Br)cc1)c1nc2c3ccccc3nc(=S)n2[nH]1 (centres undefined) returned Epigenetic reg -1.2%, Sfp PPTase inh -18.7%, RORgamma inh 0.282µM*, Gal4-VP16 FLuc 1.26µM*, ClpP mod 1.5% and PINK1 expr mod 5.2%.
CCCCOc1ccc(C2C3CN(C(=O)OCC)CC=C3C(C#N)=C(N)C2(C#N)C#N)cc1OC (centres undefined) was read as Epigenetic reg -0.8%, Sfp PPTase inh -13.0%, RORgamma inh -23.8%, Gal4-VP16 FLuc -7.4%, ClpP mod 0.4% and PINK1 expr mod 20.1%[38.3 µM].
For NC(=O)c1c(NC(=O)c2ccccc2)sc2c1CCC2 the results were Sfp PPTase inh -2.8% and PINK1 expr mod -1.9%.
Screening COc1ccc(-n2nnc3c(=O)n(CC(=O)Nc4ccc5c(c4)OCCO5)cnc32)cc1OC returned Sfp PPTase inh -25.4%, RORgamma inh -42.4%, Gal4-VP16 FLuc -25.9%, ClpP mod inconclusive and PINK1 expr mod inconclusive.
O=C(CN1C(=O)COc2ccc(S(=O)(=O)N3CCOCC3)cc21)NCc1ccc(Cl)cc1 was read as Epigenetic reg 5.2%, ClpP mod 1.0% and PINK1 expr mod -1.6%.
`COCCn1c(-c2ccccc2)cnc1N` gave Epigenetic reg -0.3%, Sfp PPTase inh 6.9%, RORgamma inh 11.2µM*, Gal4-VP16 FLuc inconclusive, ClpP mod -7.1% and PINK1 expr mod 2.2%.
`O=C(Nc1ccc(Cl)cc1)Nc1cccc(C(=O)O)c1` gave Epigenetic reg 4.0%, Sfp PPTase inh -6.6%, RORgamma inh 3.16µM*, Gal4-VP16 FLuc 1.41µM* and PINK1 expr mod -2.4%.
For CC(C)c1cc(-c2cc(C(=O)NCc3ccccc3)on2)nc(NC2CCCC2)n1 the results were Epigenetic reg -1.9%, Sfp PPTase inh 28.0%, RORgamma inh 2.9%, Gal4-VP16 FLuc 2.2%, ClpP mod inconclusive and PINK1 expr mod 3.8%.
For O=S(=O)(/C(=C/c1ccc(C(F)(F)F)cc1)c1nc2ccccc2[nH]1)c1ccccc1 the results were Epigenetic reg inconclusive, Sfp PPTase inh -18.8%, RORgamma inh 14.1µM*, Gal4-VP16 FLuc 5.62µM*, ClpP mod -0.1% and PINK1 expr mod -3.9%.
Screening O=C1NC(=S)SC1=C1CCCCCC1 returned Epigenetic reg -2.4%, Sfp PPTase inh 35.5µM*, RORgamma inh 8.4%[10 µM], Gal4-VP16 FLuc inconclusive, ClpP mod -1.9% and PINK1 expr mod -1.0%.
CNC(=O)c1[nH]cnc1C(=O)Nc1ccc(C)cc1 was read as Epigenetic reg 1.4%, Sfp PPTase inh -0.6%, RORgamma inh 3.98µM*, Gal4-VP16 FLuc 4.47µM*, ClpP mod 27.1% and PINK1 expr mod 2.3%.
COc1ccccc1OCC(=O)NNC(=O)c1cnccn1 was read as Epigenetic reg -2.3%, Sfp PPTase inh -46.3%, RORgamma inh 11.2µM*, Gal4-VP16 FLuc -2.9%, ClpP mod -0.6% and PINK1 expr mod -0.2%.
For NC(=S)COc1ccccc1 the results were Epigenetic reg 1.1%, Sfp PPTase inh 21.3%, RORgamma inh 22.4µM*, Gal4-VP16 FLuc -18.7%, ClpP mod 0.5% and PINK1 expr mod -0.3%.
Screening CCc1cc(=O)oc2c(C)c(O[C@@H]3O[C@H](CO)[C@@H](O)[C@H](O)[C@H]3O)ccc12 returned Sfp PPTase inh 8.1%, RORgamma inh 8.3%, Gal4-VP16 FLuc -4.0%, ClpP mod 28.2µM* and PINK1 expr mod -0.9%.
Cc1ccsc1/C=N/NC(=O)c1ccc2c(c1)OCCO2 was read as Epigenetic reg 0.2%, Sfp PPTase inh 3.8%, RORgamma inh 1.41µM*, Gal4-VP16 FLuc -89.2% and PINK1 expr mod 3.0%.
Screening CCOC(=O)CSc1nc2ccccc2n2cnnc12 returned Epigenetic reg 0.0%, Sfp PPTase inh 56.2µM*, RORgamma inh -1.1%, Gal4-VP16 FLuc inconclusive, ClpP mod -0.4% and PINK1 expr mod -1.6%[38.3 µM].
`CC(c1nc2ccccc2[nH]1)n1c(=O)c(-c2cccs2)nc2ccccc21` (centres undefined) gave ClpP mod 22.4µM*.
For CCOC(=O)c1c(C)nc2ccccc2c1-c1ccccc1 the results were Epigenetic reg -1.1%, Sfp PPTase inh 79.4µM*, RORgamma inh 2.7%[10 µM], Gal4-VP16 FLuc inconclusive, ClpP mod -1.6% and PINK1 expr mod inconclusive.
Screening CCOC(=O)c1cnc2c(OC)cccc2c1Nc1cccc(O)c1 returned Epigenetic reg 0.0%, ClpP mod 1.8% and PINK1 expr mod -1.2%.
NC(=S)Nn1c(-c2ccccc2)nc2ccccc2c1=O was read as Epigenetic reg 0.1%, Sfp PPTase inh -16.1%, RORgamma inh -18.9%, Gal4-VP16 FLuc -10.4%, ClpP mod -1.9% and PINK1 expr mod -1.7%.
Screening COc1ccccc1/C=C/C=N/n1c(-c2ccccc2)n[nH]c1=S returned Epigenetic reg -1.8%, Sfp PPTase inh -58.1%, RORgamma inh 0.398µM*, Gal4-VP16 FLuc inconclusive and PINK1 expr mod 11.2%.

Screening results: PubChem, National Center for Advancing Translational Sciences (NCATS)
